Reference: PubChem BioAssay AID1117319 (Southern Research Institute, 2015)
In all, about 260,000 compounds went through this assay and about 1,500 (0.58%) were called active. Inconclusive results (about 5%) are left out. Not all results are given here. Results with a measured potency or affinity are listed apart. A number with no mark means an inactive call.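 How the source made its calls: active means inhibition above a set limit at one or more doses, reproduced on every date tested; inconclusive means results disagree between test dates, or hit never tested in dose response; inactive means the rest.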

Target: Virion infectivity factor (Human immunodeficiency virus type 1 group M subtype B (isolate BH10)) + Virion infectivity factor (Human immunodeficiency virus type 1 group M subtype B (isolate BRU/LAI)) + Virion infectivity factor (Human immunodeficiency virus type 1 group M subtype B (isolate PCV12)) + Virion infectivity factor (Human immunodeficiency virus type 1 group M subtype B (isolate HXB2)) + DNA dC->dU-editing enzyme APOBEC-3G (Homo sapiens) (UniProt P69720+P69721+P69722+P69723+Q9HC16)
Assay: HIV-1 Vif–A3G interaction blockers – biochemical, TR-FRET, GST-Vif 1-94, biotin-A3G peptide, dose response retest, primary screen (AID 1117319);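 further: Vif residues 1-94 fused to GST binding biotinylated APOBEC3G peptide 110-148; 0% = full assay without inhibitor and 100% = GST in place of GST-Vif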
Details: TR-FRET GST-Vif / biotin-A3G peptide binding; active compounds read high

Row | Structure (SMILES) | inhibition
1 | Cc1ccc(-c2cc(N)n(-c3ccccc3)n2)cc1 | -2.7%
2 | Cc1ccc(-c2cc(N)n(-c3ccc(C)cc3)n2)cc1 | -11.3%
3 | CCOC(=O)c1ccc(N2C(=O)C3CC=C(C)CC3C2=O)cc1 (configuration not stated) | 24.6%
4 | Cc1ncc(CO)c(/C=N/NC(=O)c2cc(Br)ccc2O)c1O | 11%
5 | O=C(N/N=C\c1cccnc1)c1ccccc1O | -5.54%
6 | COc1ccc(C(=O)N/N=C/c2c(CO)cnc(C)c2O)cc1 | 8.42%
7 | O=C(N/N=C/c1cccnc1)c1ccccc1 | -11.7%
8 | Cc1ccc(NC2=NCCCCC2)cc1 | 0.64%
9 | CCN(CC)C(=O)[C@H]1C[C@H](CC(=O)NC(C)(C)C)C(=O)N2CCc3c([nH]c4ccc(Cl)cc34)[C@]12C | -8.68%
10 | CNC(=O)CN(C1CCCCC1)S(=O)(=O)c1ccc(F)cc1 | -2.39%
11 | Cn1cccc1Cc1nnc(SCC(=O)NCc2ccco2)n1CCc1ccccc1 | 1.07%
12 | Cn1cccc1/C=C1\CC(C(C)(C)C)C/C(=C\c2cccn2C)C1=O (configuration not stated) | 1.11%
13 | CC1C/C(=C/c2cccn2C)C(=O)/C(=C/c2cccn2C)C1 (configuration not stated) | 32.9%
14 | O=C1/C(=C/c2ccccc2)SC(=S)N1N1C(=O)C2CC2C1=O (configuration not stated) | -1.11%
15 | CC(C)Cc1nnc(NC(=O)c2cccc(S(=O)(=O)N3CCN(C)CC3)c2)s1 | 3.22%
16 | O=C(/C=C/c1ccccc1[N+](=O)[O-])OCC(=O)c1ccccc1 | -4.21%
17 | Cc1ccc(C(=O)CSc2nc3cccnc3n2C)cc1 | 6.72%
18 | O=C(COc1cc(Cl)c(Cl)cc1Cl)NCCN1CCOCC1 | 8.15%
19 | Cc1nnc(NC(=O)CCC(=O)NCc2ccco2)s1 | 6.21%
20 | NC(=O)COC(=O)c1ccc(C(=O)C(=O)c2ccccc2)cc1 | 4.49%
21 | NC(=O)COC(=O)c1ccc(-c2ccccc2)cc1 | -9.63%
22 | O=C(CSC(=S)N1CCOCC1)Nc1ncc2c(n1)CCCC2=O | 1.41%
23 | O=C(NCC(O)c1ccccc1)c1cccs1 (configuration not stated) | -7.1%
24 | Cc1sc(NC(=O)c2ccco2)c(CN2CCN(c3ccccn3)CC2)c1C | 17.2%
25 | O=C(O)c1cc(-c2ccc(/C=N/Nc3ccc([N+](=O)[O-])cn3)o2)ccc1Cl | 5.44%
26 | NC(=O)N/N=C/c1ccc(-c2ccc([N+](=O)[O-])cc2)o1 | 0.97%
27 | O=C(CCNC(=O)c1ccc([N+](=O)[O-])cc1)Nc1cc(Cl)ccc1N1CCOCC1 | -3.46%
